Screening results as filed in PubChem.
A selection: hits, their analogues and other compounds. The true share with any hit is near 4%.
BoNT A protease = BoNT A light chain protease inhibition; actives 0.17% (n = 360,000); AID 588499; inhibition, % at 10 µM; multiplex microsphere protease substrate cleavage, flow cytometry
BoNT F protease = BoNT F light chain protease inhibition. Multiplex microsphere protease cleavage assay, flow cytometry. inhibition, % at 10 µM. actives 0.22% (n = 360,000); in the data active = inhibition above about 35%, passing the limit was not always enough; inconclusive = no clear call, values can overlap the other calls
Anthrax LF prot = blocks Bacillus anthracis lethal factor protease. P15917. multiplex microsphere protease cleavage assay, LF. inhibition, % at 10 µM. actives 0.12% (n = 360,000). AID 588501
DUSP3 inh = DUSP3 (human) phosphatase inhibition. actives 0.52% (n = 290,000). AID 1654. recombinant VHR phosphatase, pNPP absorbance. inhibition, % at 13.3 µM. P51452; in the data active = inhibition above about 50%
Target sequence (P51452 whole entry, looked up): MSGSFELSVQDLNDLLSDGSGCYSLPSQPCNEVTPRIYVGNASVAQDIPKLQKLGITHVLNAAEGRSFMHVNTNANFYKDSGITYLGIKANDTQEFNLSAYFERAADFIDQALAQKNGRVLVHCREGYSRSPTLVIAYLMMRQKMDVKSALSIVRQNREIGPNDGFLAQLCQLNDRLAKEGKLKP
MazF activator = activators of E. coli MazEF toxin-antitoxin RNase. P0AE70. activation, % at 20 µM. FAM/BHQ RNA-DNA oligo cleavage fluorescence, 5 h. actives 0.32% (n = 350,000). AID 504720; in the data active = activation above about 50%
Target sequence (P0AE70 whole entry, looked up): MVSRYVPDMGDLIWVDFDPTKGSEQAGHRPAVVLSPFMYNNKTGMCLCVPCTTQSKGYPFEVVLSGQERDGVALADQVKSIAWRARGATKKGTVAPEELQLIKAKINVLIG
Bead autofluor = compound fluorescence in toxin protease inhibitor counterscreen; actives 3.1% (n = 360,000); compound autofluorescence counterscreen, microsphere flow cytometry; hits give high values; fluorescence intensity (test concentration not listed); in the data active = fluorescence intensity above about 16000; inconclusive = no clear call, values can overlap the other calls
Each line names hits and unclear results; the compound was inactive in the other large screens. Rule as the data show it, unless noted: active = inhibition above about 30%; inconclusive = no clear call, values can overlap the other calls; inactive = below that.

COc1ccc(C(=O)CSc2nnc(COc3ccc(C#N)cc3)n2-c2ccccc2)cc1	none
CCCCCn1c(=O)[nH]c2cc(C(=O)NCCCN3CCCCC3)ccc2c1=O	none
O=C(NCc1ccc(F)cc1)C(c1cccs1)N(C(=O)c1csnn1)C1CC1 (stereo not drawn)	BoNT A protease inconclusive, Bead autofluor 16343
Cc1ccc2nc(SCC(=O)Nc3nnc(SCC(N)=O)s3)[nH]c2c1	Bead autofluor 20623
CC(C)(C)c1nc(CN2CCOCC2)ccc1O	Bead autofluor 21380
COc1ccc(C(=O)N(Cc2ccccc2)Cc2cc3cc4c(cc3[nH]c2=O)OCCO4)cc1	Bead autofluor 22249
CCC(C)(C)NC(=O)C(c1cccn1C)N(C(=O)Cn1nnc2ccccc21)c1ccc(OC)cc1OC (stereo not drawn)	Bead autofluor inconclusive
CC(Nc1ccccc1)c1ccncc1 (stereo not drawn)	none
Cc1ccc(S(=O)(=O)NCCNC(=O)C2CCCNC2=O)cc1 (stereo not drawn)	BoNT F protease inconclusive
O=S(=O)(Nc1nccs1)c1ccc(NS(=O)(=O)c2cccs2)cc1	Bead autofluor 19362
Nc1nc(SCCO)[nH]c(=O)c1NC(=O)c1ccco1	Bead autofluor 19769 (no result: DUSP3 inh)
C(=N\c1c(-c2ccccc2)nc2n1CCS2)/c1ccccc1	none
COc1ccc(C(=O)C[n+]2cc(Br)cc3ccccc32)cc1[N+](=O)[O-]	BoNT A protease 116, BoNT F protease 52
NC(=O)c1ccc(N2CCCCC2)c(N2C(=O)C3C4C=CC(C4)C3C2=O)c1 (stereo not drawn)	none
COCCNC(=O)c1c[nH]c2ccc(S(=O)(=O)N3CCOCC3)cc2c1=O	none
COc1ccc(NC(=O)CS(=O)(=O)c2cccc(Cl)c2)cc1	none
CCOc1ccc(OCCCCN(C)C)cc1	none
Cc1ccccc1-n1nc2c(c1NC(=O)c1c(-c3ccccc3Cl)noc1C)CS(=O)(=O)C2	Bead autofluor 16862
CCNC(=S)NCCN1CCCCC1	MazF activator 123
COc1ccc(NC(C)=O)cc1NC(=O)CSc1nnc(-c2ccc(F)cc2)n1N	Bead autofluor 20810
Cc1cc(C)n(CC(=O)NN)n1	none
Cc1nn(Cc2c(F)c(F)c(F)c(F)c2F)c(C)c1NC(=O)c1cccc(COc2ccccc2Cl)c1	Bead autofluor 20980
Cc1cccc(COCC(Cc2ccccc2)N2CCN(C(=O)c3cccc(Cl)c3)CCC2=O)c1 (stereo not drawn)	none
Cc1ccc2c(c1)sc1nc(=O)n(-c3ccc(Cl)cc3)c(=O)n12	Bead autofluor 19455
O=C(N/N=C1\C2CN3CCN(C2)CC1(c1ccccc1)C3)Nc1ccccc1	none
CCOc1ccc(Cl)cc1CSc1n[nH]c(CC)n1	Bead autofluor 22875
CC(C)(C)c1ccc(CC(=O)N2CCC2(C)C(=O)NS(=O)(=O)c2cccs2)cc1 (stereo not drawn)	none (no result: DUSP3 inh, MazF activator)
COc1ccccc1NC(=O)N1CCN(c2cccc(C(F)(F)F)c2)CC1	Bead autofluor 23145
O=C(CN1CCOCC1)NCc1ccccc1	none
